The panel holds about 83,000 compounds, 20% with a hit somewhere; the sample as a whole holds those more often.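 Cells were grown in 96-well plates and exposed to the test compound at a single concentration for 48 hours; results are reported as percent growth, with values below 10 considered active.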 Active and inactive are the calls of the source.
test system: SK-MEL-2 melanoma; test: NCI-60 one-dose screen, 48 h (100 = growth as untreated, 0 = no growth, -100 = all killed); conditions: 10 µM unless noted

Compound | growth
COc1ccc(/C(C)=C(\c2ccc(Cl)cc2)c2ccc(OCCN3CCCC3)cc2)cc1F | 59.9% (inactive)
Nc1c(-c2nc3ccccc3c(=O)[nH]2)nnn1-c1ccc(Cl)cc1 | 96.3% (inactive)
O=C(/C=C/C12c3ccccc3C(c3ccccc31)C1C(=O)NC(=O)C12)c1ccc(Cl)cc1 (centres undefined) | -7.61% (active)
Clc1ccc(-c2cn(-c3ccccc3)c(-c3ccccc3)n2)cc1 | 110% (inactive)
COc1cc(C2C=C(c3cccc(NC(C)=O)c3)Nc3ncnn32)cc(OC)c1OC (centres undefined) | 64.9% (inactive)
COc1cc(NC(=O)c2cc(O)c(CC=C(C)C)c(O)c2)cc2c1O[C@]1(C)CC[C@@H](O)C(C)(C)[C@H]1C2 | 14.7% (inactive)
Clc1ccc(/C=C/c2nc(Nc3ccc(Cl)cc3)c3ccccc3n2)cc1 | 106% (inactive)
C=C1C(=O)O[C@H]2[C@H]1CC/C(COC(=O)/C=C\C(=O)NCc1ccc(Cn3c(=O)sn(CCCC)c3=O)cc1)=C\CC[C@@]1(C)O[C@@H]21 | -54.2% (active)
O=[N+]([O-])c1ccc2[nH]cc(-c3c4ccsc4cc4[nH]c5ccc([N+](=O)[O-])cc5c34)c2c1 | 2.1% (active)
CC1=NN(c2cccc(Cl)c2)C(=O)/C1=C\c1cn(CC(O)CN2CCCCC2)c2ccccc12 (centres undefined) | 73.8% (inactive)
Clc1ccc(-c2nc(NCCc3ccccc3)nc3c(NCCc4ccccc4)cnn23)cc1 | 79.6% (inactive)
O=C(C[C@@]1(O)C(=O)Nc2c(Cl)ccc(Cl)c21)c1ccc(C2CC2)cc1 | 43.1% (inactive)
CCC(O)(C(c1ccccc1)c1ccccn1)C(c1ccccc1)c1ccccn1 (centres undefined) | 97.5% (inactive)
Cc1nc(Nc2ccc(S(=O)(=O)Nc3cc(C)on3)cc2)c2ccccc2n1 | 102% (inactive)
CCOc1cc(C2C(Cl)C(=O)N2n2cnnc2)ccc1O (centres undefined) | 100% (inactive)
NC(=Nc1ccc(N)cc1)C(N)=Nc1ccc(N)cc1 | -7.4% (active)
CCCCCCCCCCCCCCCCCC1=NCCN1C(=O)OCCO | 76.8% (inactive)
NC(=S)c1csc(CCNC(=O)c2ccccc2)n1 | 115% (inactive)
O=C1CCC(N2C(=O)c3cccc(NCCCC4CCN(CCNC(=O)c5cc6c(o5)C(=O)c5ccccc5C6=O)CC4)c3C2=O)C(=O)N1 (centres undefined) | -46.4% (active)
Nc1c(-c2nc3ccc(Br)cc3c(=O)[nH]2)nnn1-c1ccccc1 | 94.6% (inactive)

Compound | growth
O=C(Oc1ccc[nH]c1=O)c1cc([N+](=O)[O-])cc([N+](=O)[O-])c1 | -11.5% (active)
COc1ccc(-c2cc(-c3ccc(Nc4nc(Nc5ccccc5)nc(Nc5ccc(Cl)cc5)n4)cc3)nc(N)n2)cc1 | 70.7% (inactive)
CSc1ccc(Cl)c(C(=O)Nc2sccc2C(N)=O)c1 | 92.7% (inactive)
OCCCCc1nccc2c1[nH]c1ccccc12 | 121% (inactive)
CCOC(=O)c1sc(-c2ccc(OS(=O)(=O)c3ccc(C(C)(C)C)cc3)c(C=O)c2)nc1C | 72.7% (inactive)
CCOC(=O)c1cnn2c(-c3ccc(Cl)cc3)nc(NCc3ccccc3)nc12 | 91% (inactive)
COc1ccc(/C=C2\COc3ccc(O)cc3C2=O)cc1OC | 97.1% (inactive)
CS(=O)(=O)c1ccc(N/N=C/c2c(-c3ccc(S(C)(=O)=O)cc3)[nH]c3ccc(F)cc23)cc1 | 3.8% (active)
N#Cc1cnn2c(-c3ccc(Cl)cc3)nc(NCCc3ccccc3)nc12 | 89.1% (inactive)
Cc1nc(Nc2cccc(NC(=O)Nc3ccc(Cl)cc3)c2)c2ccccc2n1 | 107% (inactive)
Nc1ccc(-c2cc3c(Nc4ccc(OCc5cccc(F)c5)c(Cl)c4)ncnc3s2)cc1 | 25.3% (inactive)
O=[N+]([O-])c1ccc(-c2cc3c(Nc4ccc(Sc5nc6ccccc6s5)c(Cl)c4)ncnc3s2)cc1 | 46.7% (inactive)
C=C1c2c(C)nn(-c3ccc(O)cc3)c2N(C)C23C[C@@H]1C1(C)c4c(C)nn(-c5ccc(O)cc5)c4N(C)C(C)(C[C@H]12)C3 (some centres undefined) | 44.3% (inactive)
CN(C)CCC(O)(Cc1ccccc1)c1ccccc1 (centres undefined) | 100% (inactive)
NS(=O)(=O)c1cnccc1-n1ccc(=O)c(S(N)(=O)=O)c1 | 81.1% (inactive)
Oc1[nH]c2ccccc2c1/C=c1/cc2c(c(-c3ccc(F)cc3)n1)=Nc1ccccc1-2 | -3.73% (active)
COc1cc(/C=C/C(=O)c2ccc(Nc3nc(Nc4ccccc4)nc(Nc4ccc(Cl)cc4)n3)cc2)cc(OC)c1OC | 82% (inactive)
CCOC(=O)C1=C(C)NC(SCc2nnc(-c3ccc(Cl)cc3)o2)=NC1c1ccc(Cl)cc1Cl (centres undefined) | 60.3% (inactive)
CCCCN(Cc1ccc(C(=O)NO)cc1)C(=O)Nc1ccc(OCCCCCCCCCn2cc(CCCCC(=O)N[C@H](C(=O)N3C[C@H](O)C[C@H]3C(=O)NCc3ccc(-c4scnc4C)cc3)C(C)(C)C)nn2)cc1 | 90.6% (inactive)

— PubChem BioAssay (NCI)
